High-throughput results as filed in PubChem BioAssay.
CYP2C9 inh – blocks human cytochrome P450 2C9. actives 20% (n = 96,000). P11712. CYP2C9 Supersomes, luciferin-H conversion, luminescence. inhibition, % at 5 µM;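 active = blocking of liver enzyme CYP2C9 beyond about 50% at 5 µM, limit read from the data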
CYP2C19 inhib – human CYP2C19 inhibition; actives 21% (n = 96,000); P33261; CYP2C19 Supersomes, luciferin-H EGE luminescence, 30 min; AID 778; inhibition, % at 5 µM;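 active = CYP2C19 inhibition above a set limit at 5 µM in the primary screen, cut at about 50% in these data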
CYP2C9 activ – activators of human CYP2C9; actives 1.4% (n = 96,000); AID 1024; recombinant CYP2C9, luciferin-H conversion, luminescence; active compounds read high; factor 1 = untreated enzyme, 0 = blocked; P11712; activation factor at 5 µM;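 active = activation factor of 2 or more for CYP2C9 at a 5 µM dose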
Cav3 T inh – blocks human Cav3.2 T-type calcium channel | O95180 | Cav3.2-expressing cells, Fluo-4 calcium fluorescence FDSS; active compounds read low | B-score at 10 µM | actives 4% (n = 100,000);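 active = single-dose well whose peak fluorescence ratio is a statistical outlier from its plate by either plate-standardised score or position-corrected B-score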
CYP2C19 act – activators of human cytochrome P450 2C19 | P33261 | 96,000 tested, under 10 active | recombinant CYP2C19, luciferin-H EGE luminescence; active compounds read high; 0 = fully inhibited enzyme, 1 = untreated enzyme | activation factor at 5 µM | AID 1025;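 active = activation factor of at least 2 at 5 µM in the primary screen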
A number is an active result; . = inactive; / = no result shown. Compounds with a hit are over-represented: about 27% of the library has one in this group of screens.

SMILES | CYP2C9 inh | CYP2C19 inhib | CYP2C9 activ | Cav3 T inh | CYP2C19 act
COc1ccc2[nH]c(=O)c(CN(C(=O)C3CCCO3)c3ccc(C)cc3)cc2c1 (configuration not stated) | . | . | . | . | .
O=C(c1cccc(Cl)c1Cl)N1CCN(c2ccccn2)CC1 | . | . | . | . | .
O=C(CSc1ncccc1C(=O)O)NCCC1=CCCCC1 | . | . | . | . | .
Cc1ccc(Cl)cc1NC(=O)CC1NCCNC1=O (configuration not stated) | / | / | / | . | /
O=C(COc1ncnc2sccc12)N1CCc2ccccc2C1 | . | 59 | . | . | .
Cc1ccc(C)c(S(=O)(=O)Nc2ccccc2C(=O)Nc2cc(C)on2)c1 | 55.4 | . | . | . | .
CCOC(=O)c1c(NC(=O)CSc2nnc(Cc3ccccc3)o2)sc(C)c1C | / | / | / | -4.49 | /
COC(=O)C1(O)CC(CC(C)C)=NN1C(=O)c1ccccc1 (configuration not stated) | . | . | . | . | .
C=CCn1c(SCCC(=O)O)nc2c1c(=O)n(C)c(=O)n2C | . | . | . | . | .
Cc1cccc(N2CCN(C(=O)NCc3ccc(Cl)cc3)CC2)c1 | / | / | / | -9.6 | /
O=C(/C=C/NNC(=O)c1ccccc1)c1ccccc1 | . | . | . | . | .
CCCC(C(=O)NCc1ccc(OC)cc1)N(Cc1ccco1)C(=O)c1snc(C(N)=O)c1N (configuration not stated) | . | 60 | . | . | .
O=C(CCCOc1ccc(Cl)cc1)N1CCCCCC1 | 59 | 95 | . | . | .
O=C1CCCc2c1[nH]c1ccccc21 | . | . | 2.2 | . | .
CC(=O)N(Cc1ccc(F)cc1)C1=C(NCc2ccccc2)C(=O)c2ccccc2C1=O | 76.4 | 72.9 | . | -5.11 | .
CCn1c(C(=O)NCc2ccccn2)cc2sccc21 | . | 66 | . | . | .
COc1ccc(/C(N)=N/OC(=O)CSc2ccccc2)cc1OC | . | . | . | . | .
COc1ccc(S(=O)(=O)N2CCCCC2)cc1 | . | . | . | . | .
CC(C)CC(=O)Nc1cccc(-c2nc3ccccc3o2)c1 | 74 | . | . | . | .
Cn1c(Cn2c(=O)sc3ccccc32)nnc1SCc1ccccc1 | / | / | / | . | /
CCOC(=O)C1(Cc2ccc(O)cc2)NC(c2ccco2)C2C(=O)N(c3ccccc3F)C(=O)C21 (configuration not stated) | . | . | . | . | .
CC(Oc1ccc(Cl)cc1Cl)c1nc(-c2ccc(NC(=O)c3ccco3)cc2)no1 (configuration not stated) | 54 | . | . | . | .
COc1ccc(NC(=O)CCCCCN2C(=O)CCC2=O)cc1Cl | . | . | . | . | .
CC1CN(Cc2nc3c(c(=O)[nH]c(=O)n3C)n2CCCc2ccccc2)CC(C)O1 (configuration not stated) | / | / | / | . | /
CC(C)c1nc(NCC2CCCO2)c(C#N)c2c1COC(C)(C)C2 (configuration not stated) | 82 | 54 | . | -3.5 | .
SMILES | CYP2C9 inh | CYP2C19 inhib | CYP2C9 activ | Cav3 T inh | CYP2C19 act
COc1ccc(C2CC(C(F)(F)F)n3ncc(C(=O)NCc4cccnc4)c3N2)cc1OC (configuration not stated) | 52 | . | . | . | .
O=C(c1cccc(Cl)c1)N1CCN(C(=O)c2ccco2)CC1 | . | . | . | . | .
CC1CC(C)CN(c2ccc(C(=O)OCC(=O)NC3CCCc4ccccc43)cc2[N+](=O)[O-])C1 (configuration not stated) | 52.4 | . | . | . | .
O=C(CSc1nnc(COc2ccccc2)n1-c1ccccc1)c1ccccc1 | . | . | . | -6.1 | .
CC1=Nc2ccccc2/C1=C\c1nc(-c2ccc(F)cc2)oc1O | . | . | . | . | .
O=S1(=O)c2ccccc2N=NN1Cc1ccc(Cl)cc1 | 68 | 83 | . | . | .
O=C1Nc2c(c(=O)[nH]c(=O)n2-c2ccccc2)C1(Nc1ncccn1)C(F)(F)F (configuration not stated) | . | . | . | . | .
CCN(CC)c1ccc(C(=O)Nc2cccc(F)c2)cc1 | . | 64.2 | . | . | .
CCOC(=O)c1cc(NC(=O)N(CC)CC)c(C)nc1C | . | . | . | . | .
NC(=O)CSc1nnc(Cc2ccc3c(c2)OCO3)n1C1CCCCC1 | . | . | . | . | .
CC(C)(C)C(=O)Nc1ccccc1C(=O)Nc1cc(Cl)ccc1Cl | 61 | . | . | . | .
Cc1nc(CSc2nnc3scc(-c4ccc(Cl)cc4)n23)cs1 | . | 60.5 | . | . | .
Cc1noc(C)c1CSc1nnc(-c2ccncc2)n1-c1cccc(Cl)c1C | 94 | 100 | . | . | .
